Measured values taken from PubChem BioAssay AID449762 (Southern Research Specialized Biocontainment Screening …, 2010).
Out of some 330,000 compounds screened, about 1,900 (0.58%) were called active. Not shown: some 4% with an inconclusive outcome. A selection follows. Entries with a potency or affinity are not part of this list. Values without a mark were called inactive. Cut-off read from the data, not from the text of the source: inconclusive = inhibition above about 70% without an active follow-up result; inactive = below that.

assay: M. tuberculosis growth inhibition, HTS (AID 449762);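 note: bacterial growth assessed after seven days of incubation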; conditions: M. tuberculosis H37Rv growth inhibition, 7H9 media; at 25 µM; stronger effect = higher value

Row | SMILES | inhibition
1 | CCOc1ccc(C(=O)/C=C/c2ccccc2C(F)(F)F)cc1 | 9.8%
2 | CC(C)(C)c1ccc(C(=O)C=[N+]=[N-])cc1 | -1.15%
3 | COc1ccc(CC(=O)NNC(=O)CCc2ccccc2)cc1OC | 0.55%
4 | O=C(NCC(O)c1ccccc1)c1ccccc1 (stereo unspecified) | -1.58%
5 | Cc1ccc(C)c(Cc2c(C)nc3c(C(=O)NCc4ccc5c(c4)OCO5)cnn3c2C)c1 | 65.9%
6 | CN1C(=O)/C(=C/c2ccc(OCc3cccc(F)c3)cc2)NC1=S | 14.5%
7 | Cc1cccc(NC(=S)Nc2ccccn2)c1 | -7.66%
8 | CCCNC(=S)Nc1ccc(Oc2ccccc2)cc1 | -11%
9 | COc1ccc(NC(=S)Nc2ccccn2)cc1 | -2.6%
10 | CCCNC(=S)Nc1ccccc1 | 0.1%
11 | N#Cc1cc2c(nc1SCc1cccnc1)CCCCC2 | 7.53%
12 | CC1CCN(S(=O)(=O)c2ccc(S(=O)(=O)N3CCC4(CC3)OCCO4)cc2)CC1 | 0.35%
13 | Cc1cc(NC(=O)/C=C/C(=O)N(CC(=O)NC2CCCC2)c2cccc3ccccc23)no1 | -2.08%
14 | COc1ccc(CCNCC2C(Oc3ccc(Cl)cc3)C(=O)N2c2ccccc2C)cc1OC (stereo unspecified) | 11.7%
15 | COC(=O)c1ccc2c(=O)[nH]c(COC(=O)CCC(=O)c3ccc(Cl)cc3)nc2c1 | 0.04%
16 | Cc1cc(=O)c2ccc3ccccc3c2[nH]1 | 10.2%
17 | CCCc1c(C)nc2ccc(OC)cc2c1SCCC(=O)O | -2.63%
18 | COc1ccc(C(=O)Nc2cc3c(cc2Cl)OCCCO3)cc1 | 5.96%
19 | CCc1ccccc1NC(=O)CSc1nc2n[nH]c(C)c2c(=N)n1-c1cccc(OC)c1 | 7.97%
20 | COc1cccc(NC(=O)CSc2nc3n[nH]c(C)c3c(=N)n2-c2cccc(OC)c2)c1 | -0.47%
21 | O=C(CSc1ccc(Br)cc1)N1CCN(C(=O)c2ccco2)CC1 | 2.56%
22 | O=C(c1ccc2c(c1)OCO2)C1CCCN(Cc2cn[nH]c2-c2ccccc2)C1 (stereo unspecified) | 4.84%
23 | COc1ccc(C(=O)C2CCCN(Cc3cn[nH]c3-c3ccccc3)C2)cc1OC (stereo unspecified) | 2.2%

Row | SMILES | inhibition
24 | CC1Cc2cccc3c(O)c(C(=O)c4nn[nH]n4)c(=O)n1c23 (stereo unspecified) | 14.9%
25 | N#Cc1nc(COc2ccccc2)oc1N1CCCC1 | -0.06%
26 | CC(C)NC(=O)c1onc(CSc2cccc(F)c2)c1C(=O)O | 33.3%
27 | CC(C)NC(=O)c1onc(CSc2ccc(F)c(F)c2)c1C(=O)NC(C)C | 8.4%
28 | COc1ccc(C)cc1N(C(=O)c1snc(C(N)=O)c1N)C(C(=O)NC1CCCC1)c1ccc(F)cc1 (stereo unspecified) | 41.8%
29 | CCOC(=O)c1sc(NC(=S)NC(=O)c2cccc(Cl)c2)c(C(=O)OCC)c1C | 3.64%
30 | C#C[C@]1(O)CC[C@H]2[C@@H]3CCc4cc(O)ccc4[C@H]3CC[C@@]21C | 2.29%
31 | C#C[C@]1(O)CC[C@H]2[C@@H]3CCc4cc(OC)ccc4[C@H]3CC[C@@]21C | -0.52%
32 | Cc1cc(C)nc(Sc2nc(Nc3ccccc3)nc(Sc3nc(C)cc(C)n3)n2)n1 | -5.43%
33 | Cc1csc(SCCN2C(=O)c3ccccc3C2=O)n1 | 1.44%
34 | O=[N+]([O-])c1ccc2c(c1)oc1ccccc12 | -7.51%
35 | O=[N+]([O-])c1ccc2nc(-c3ccccc3)oc2c1 | -0.96%
36 | Cn1c(=O)c2c(nc(CN3CCN(c4ccc(F)cc4)CC3)n2Cc2ccccc2F)n(C)c1=O | -1.15%
37 | Cc1cc(C(=O)OCC(=O)Nc2cccnc2Cl)c2ccccc2n1 | 3.92%
38 | COc1ccc(CCNc2ccc(C(CC(N)=O)NC(=O)c3cc(OC)ccc3OC)cc2[N+](=O)[O-])cc1 (stereo unspecified) | -2.34%
39 | COc1ccc(OC)c(C(=O)NC(CC(N)=O)c2ccc(NCC3CC3)c([N+](=O)[O-])c2)c1 (stereo unspecified) | 8.73%
40 | Cc1cc(-n2c(C)cc(C(=O)COc3ccc(F)c(F)c3)c2C)no1 | 12.9%
41 | Cc1cc(C(=O)COc2ccc3ccc(=O)oc3c2)c(C)n1C | -2.83%
42 | Cc1ccc(Cl)cc1N1CCN(Cc2cc3c(cc2O)CCC3)CC1 | -2.77%
43 | COc1cccc(CN(C)C(=O)c2cc(S(=O)(=O)NCc3ccccc3)ccc2C)c1OC | -0.57%
44 | COc1ccc(-c2nc(C#N)c(NCc3cccnc3)o2)cc1OC | -2.1%
45 | COc1ccc(-c2nn(-c3ccccc3F)cc2CNCCn2nc(C)cc2C)cc1 | 63.9%
46 | Cc1ccc(-n2cc(CNCCN3CCOC3=O)c(-c3ccc(F)cc3)n2)cc1 | 6%

Row | SMILES | inhibition
47 | O=C(CS(=O)(=O)c1ccccc1)Nc1ccc(Cl)cn1 | -23.7%
48 | O=C(CCNC(=O)N1CC(=O)Nc2ccccc21)Nc1ccc(F)c(Cl)c1 | 1.86%
49 | Nc1nc(SCc2c(F)cccc2Cl)[nH]c(=O)c1-c1ccccc1 | 3.32%
50 | CCOC(=O)N1CCN(C(=O)CCS(=O)(=O)c2ccc3c(c2)CC(C)N3C(=O)CC)CC1 (stereo unspecified) | 7.71%
51 | CCC(=O)N1c2ccc(S(=O)(=O)CCC(=O)N3CCN(c4ccccc4F)CC3)cc2CC1C (stereo unspecified) | -7.68%
52 | CCCCn1c(N)c(N(CC(C)C)C(=O)CCCc2nc3ccccc3s2)c(=O)[nH]c1=O | -2.46%
53 | Cc1cc(C)n(S(=O)(=O)c2ccc3oc(=O)ccc3c2)n1 | 2.71%
54 | CCCCC(=O)NC(Nc1sc2c(c1C(N)=O)CCCC2)(C(=O)OCC)C(F)(F)F (stereo unspecified) | 5.17%
55 | Cc1ccc(-n2nnnc2SCC(=O)c2c(N)n(C3CC3)c(=O)[nH]c2=O)c(C)c1 | -6.46%
56 | COc1ccc(C(=O)C2CCCN(C3CSCCSC3)C2)c(OC)c1 (stereo unspecified) | 5.9%
57 | COc1ccc(C(=O)C2CCCN(C3CSCCSC3)C2)cc1OC (stereo unspecified) | -3.92%
58 | CCOC(=O)c1c(C)nc2sc(C(N)=O)c(N)c2c1-c1ccc(OC)cc1 | -6.87%
59 | NC(=O)CCN(Cc1ccccc1)S(=O)(=O)c1ccccc1 | -1.39%
60 | CCCCNC(=O)COC(=O)CNC(=O)c1cc(Cl)cc([N+](=O)[O-])c1 | 6.26%
61 | C=CCn1cnc2c(oc3ccccc32)c1=O | 0.22%
62 | CCN1CCN(c2ncnc3c2cnn3-c2ccccc2)CC1 | -10%
63 | c1ccc(-n2ncc3c(N4CCCCC4)ncnc32)cc1 | -3.33%
64 | CCCCNc1ncnc2c1cnn2-c1ccccc1 | 11.5%
65 | c1ccc(CNc2ncnc3c2cnn3-c2ccccc2)cc1 | -6.95%
66 | CC(C)(C)c1ccc(-c2noc(C(=O)NN)n2)cc1 | -2.97%
67 | NS(=O)(=O)c1ccc(NC(=O)COC(=O)CN2C(=O)C3CC=CCC3C2=O)cc1 (stereo unspecified) | -21.8%
68 | Cn1cc(C(=O)c2ccc(F)cc2)cc1-c1nc2ccccc2n1C | 65.4%
69 | Cn1cc(C(=O)c2ccccc2)cc1-c1nc2ccccc2n1C | 24.3%

Row | SMILES | inhibition
70 | O=C(COC(=O)c1ccccn1)Nc1ccc2c(c1)OCCO2 | -1.75%
71 | CNC(=O)COc1ccc(Nc2nnc(-c3ccc(C)c(S(N)(=O)=O)c3)c3ccccc23)cc1 | 3.37%
72 | CC(=O)c1ccc(NC(=O)C(C)OC(=O)c2cccc(-n3cnnn3)c2)cc1 (stereo unspecified) | -2.06%
73 | CCOC(=O)c1cn(Cc2ccc(Cl)cc2Cl)c2cc(C)nn2c1=O | -10.3%
74 | CCCCCc1ccc(-c2cn(Cc3ccc(C)cc3)nn2)cc1 | 2.43%
75 | COc1ccc(-c2cn(Cc3cccc(OC)c3)nn2)cc1 | -1.15%
76 | CCN(C(=O)COC(=O)c1cc(-c2ccc3cc(OC)ccc3c2)nc2ccccc12)C1CCS(=O)(=O)C1 (stereo unspecified) | 12.4%
77 | CN1N=C(/C=C/c2ccccc2)CCC1=O | -6.09%
78 | Cc1c(O)ccc2c(O)c(NC(=O)c3ccc4c(c3)CCC(C)(C)O4)c(=O)oc12 | 1.87%
79 | COC1C(OC(=O)c2ccc(C)[nH]2)C(O)C(Oc2ccc3c(O)c(NC(=O)c4ccc(O)c(CC=C(C)C)c4)c(=O)oc3c2Cl)OC1(C)C (stereo unspecified) | -2.53%
80 | COc1ccc([C@H]2CC(=O)C=C(c3cccc(CO)c3)C2)cc1 | -3.53%
81 | COc1cc(NC(=O)C/C(C)=N/NC(=O)c2cccc(O)c2)c(OC)cc1Cl | -0.8%
82 | COc1cc(NC(=O)C/C(C)=N/NC(=O)Cc2ccccc2)c(OC)cc1Cl | 9.08%
83 | COc1ccc(NS(=O)(=O)c2ccc(NC(=O)C3CCCO3)cc2)cc1 (stereo unspecified) | -9.85%
84 | COc1cccc(C2(C)NC(=O)N(CC(=O)Nc3ccc(N4CCOCC4)cc3)C2=O)c1 (stereo unspecified) | -10%
85 | CCCCOc1cccc(C(=O)Nc2ccc(NC(=O)c3cccs3)cc2)c1 | 2.91%
86 | Cc1ccccc1NCc1nc2ccccc2n1C | 2.8%
87 | Cn1c(CNc2ccc(O)cc2)nc2ccccc21 | -0.5%
88 | CC(=O)Nc1ccc(N2CCCCC2)cc1 | 1.6%
89 | CC(=O)Nc1ccc(S(=O)(=O)Nc2ccc(N3CCOCC3)cc2)cc1 | 1.49%
90 | O=C(O)c1cccc(N2C(=O)C3C4C=CC(C4=C(c4ccccc4)c4ccccc4)C3C2=O)c1 (stereo unspecified) | 4.23%
91 | CC(=O)C[C@@H](O)CC(=O)[C@@H]1OC(=O)CCCCCCCCc2ccccc21 | 0.55%
